# Reference: ChEMBL document CHEMBL1961873, “Compounds: GSK PKIS; Assays: Nanosyn kinase panel” (2012)
# Several values for one entry are separate records, joined by “and”; a condition that tells them apart may be missing. Identical values can stand only once.
# Target: Mitogen-activated protein kinase 11 (Homo sapiens) (UniProt Q15759)
# Conditions: at 1 µM
# 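Note: values are mean percent inhibition of p38beta.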
# Mitogen-activated protein kinase 11 (Homo sapiens), sequence (Q15759 whole entry): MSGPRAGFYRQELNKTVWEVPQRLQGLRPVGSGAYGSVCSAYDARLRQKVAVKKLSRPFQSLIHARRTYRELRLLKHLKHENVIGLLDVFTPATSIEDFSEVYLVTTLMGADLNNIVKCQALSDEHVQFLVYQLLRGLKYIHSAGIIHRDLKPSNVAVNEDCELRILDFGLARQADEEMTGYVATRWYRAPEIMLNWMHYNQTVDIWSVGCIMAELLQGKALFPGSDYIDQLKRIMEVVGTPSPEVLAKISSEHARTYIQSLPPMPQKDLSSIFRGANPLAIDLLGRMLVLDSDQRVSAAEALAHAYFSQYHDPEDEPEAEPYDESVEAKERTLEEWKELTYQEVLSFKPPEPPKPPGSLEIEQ
row,Structure (SMILES),inhibition
1,O=C(O[C@H]1CN[C@H](C#Cc2cc3ncnc(Nc4ccc5c(cnn5Cc5ccccc5)c4)c3s2)C1)N1CCOCC1,4.76%
2,Cn1c(-c2nonc2N)nc2cnccc21,0.59%
3,Nc1ncnc2occ(-c3ccc(NC(=O)Nc4cc(C(F)(F)F)ccc4F)cc3)c12,39% and 32.9%
4,O=C(Nc1n[nH]c2nnc(-c3cccnc3)cc12)C1CC1,2.39%
5,COc1ccc2ncn(-c3cc(O[C@H](C)c4ccccc4C(F)(F)F)c(C(N)=O)s3)c2c1,0.3%
6,CCOc1ccc2c(-c3ccnc(Nc4cc(OC)cc(C(F)(F)F)c4)n3)cnn2n1,1.71%
7,c1ccc(-c2n[nH]cc2-c2ccnc(-c3ccc(OCCn4ccnc4)cc3)c2)nc1,9.38%
8,CCN1CCC(C(=O)Nc2n[nH]c3nnc(-c4cccc(F)c4F)cc23)CC1,0.51%
9,Nc1nonc1-c1nc2cnccc2n1C1CC1,6.89% and 0.76%
10,O=C1Nc2ccccc2/C1=C1\CCc2cc(O)ccc21,5.91%
11,NC(=O)c1ccc2c(-c3ccnc(NCCCO)n3)c(-c3ccc(F)cc3)nn2c1,68.7%
12,NS(=O)(=O)c1ccc(N/N=C2\C(=O)Nc3cccc(CCc4ccncc4)c32)cc1,3.6%
13,FC(F)(F)CNc1nccc(-c2cnn3ncccc23)n1,6.08%
14,COc1ccc(-c2nn3ncccc3c2-c2ccnc(Nc3ccc(F)c(F)c3)n2)cc1,50.9%
15,c1cnn2ncc(-c3ccnc(NCCCN4CCOCC4)n3)c2c1,4.06%
16,COc1cc(Nc2ncc(-c3ccccc3)o2)cc(OC)c1,5.59%
17,CCS(=O)(=O)c1ccc(OC)c(Nc2ncc(-c3cccc(C(C)=O)c3)o2)c1,3.42%
